Test results: PubChem BioAssay (NCATS)
Several values for one entry are separate records, joined by “and”; a condition that tells them apart may be missing. Equal values may be shown once. Records with an inconclusive call do not appear. A call without a number means that no potency is given here. The source holds several records for some structures; these can differ, active in one and inactive in another. Activity calls are given as the source filed them. Calls follow the shape of the dose curve; as a rule, active = well fitted inhibition curve with a large enough effect; inconclusive = small, poorly fitted or top-dose-only effect; inactive = flat fitted curve, though single readings scatter.

target: Glutathione peroxidase 1 (Homo sapiens) (UniProt P07203); experiment: Primary qHTS Assay for Inhibitors of Recombinant Selenoprotein Glutathione Peroxidase 1 (GPX1) (AID 1845191); conditions: recombinant GPX1, GR-coupled NADPH fluorescence, 15 min; series mostly up to 48.8 µM
Sequence (P07203 whole entry, looked up): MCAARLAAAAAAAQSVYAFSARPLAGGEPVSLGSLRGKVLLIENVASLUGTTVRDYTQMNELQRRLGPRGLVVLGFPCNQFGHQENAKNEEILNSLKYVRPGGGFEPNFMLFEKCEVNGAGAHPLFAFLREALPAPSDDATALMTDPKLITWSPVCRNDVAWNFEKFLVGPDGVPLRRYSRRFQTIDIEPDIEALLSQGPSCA
Summary of the method: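 10 nM GPX1 + cpd, 30 min RT; start w/ 1 mM GSH, 0.5 mM cumene hydroperoxide, 0.5 mM NADPH, 100 nM GR, 0.01% BSA; buffer 50 mM Tris-HCl pH 7.5, 2 mM EDTA, 150 mM NaCl; Fl 340/450, 0 & 15 min.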
Also: nearly all actives have a fitted effect of over 65% in size.
Potency is read from the fitted curve at half-maximal effect.

SMILES | Potency
O=C(Nc1ccc(F)c(C(F)(F)F)c1)Nc1nnc(-c2ccncc2)s1 | inactive
COc1cc2c(cc1OC)CN(CCc1ccc(NC(=O)c3cccc4c(=O)c5cccc(OC)c5[nH]c34)cc1)CC2 | inactive
CCOc1cc(C(=O)Nc2ccc(Cl)c(-c3nc4ccccc4[nH]3)c2)cc(OCC)c1OCC | inactive
Cc1cc(SCc2sc(-c3ccc(C(F)(F)F)cc3)nc2C)ccc1OCC(=O)O | 20.2 µM (active) and inactive
CNC(=O)c1ccc(N2C(=S)N(c3ccc(C#N)c(C(F)(F)F)c3)C(=O)C2(C)C)cc1F | inactive
C[C@@H]1CN(Cc2ccc(F)cc2)[C@@H](C)CN1C(=O)c1cc2c(C(=O)C(=O)N(C)C)cn(C)c2cc1Cl | inactive
COc1cc2nccc(Oc3ccc(NC(=O)NC4CC4)c(Cl)c3)c2cc1C(N)=O | inactive
COc1cccc2cc(-c3nc(C4CCC(C(=O)O)CC4)n4ncnc(N)c34)[nH]c12 (configuration not stated) | inactive
Cn1cnc2c(F)c(Nc3ccc(Br)cc3Cl)c(C(=O)NOCCO)cc21 | inactive
Cc1cnc(Nc2ccc(OCCN3CCCC3)cc2)nc1Nc1cccc(S(=O)(=O)NC(C)(C)C)c1 | inactive
CC(C)OC(=O)C1=CN(C(=O)c2ccc(F)c(F)c2)CC(C)(C)c2c1[nH]c1ccccc21 | inactive
Cc1cc(Nc2nc(N[C@@H](C)c3ncc(F)cn3)ncc2Cl)n[nH]1 | inactive
COc1cc(Nc2ncc3c(n2)-c2ccc(Cl)cc2C(c2c(F)cccc2OC)=NC3)ccc1C(=O)O | inactive
CC[C@H](Nc1ncnc2nc[nH]c12)c1nc2cccc(F)c2c(=O)n1-c1ccccc1 | inactive
CCCc1nn(C)c2c(=O)[nH]c(-c3cc(S(=O)(=O)N4CCN(C)CC4)ccc3OCC)nc12 | inactive
CS(=O)(=O)c1ccc(C(=O)Nc2ccc(Cl)c(-c3ccccn3)c2)c(Cl)c1 | inactive
CNCc1ccc(-c2[nH]c3cc(F)cc4c3c2CCNC4=O)cc1 | 20.2 µM (active)
Clc1ccc(Nc2nnc(Cc3ccncc3)c3ccccc23)cc1 | inactive
CNC(=O)c1ccccc1Sc1ccc2c(/C=C/c3ccccn3)n[nH]c2c1 | inactive
CC[C@@H](C)[C@H](NC(=O)[C@H](CC1CCCCC1)NC(=O)c1ccno1)C(=O)N1CCC2(CCc3ccccc32)CC1 | inactive
O=C(c1cc(Cc2n[nH]c(=O)c3ccccc23)ccc1F)N1CCN(C(=O)C2CC2)CC1 | inactive
COc1nc(-c2ccc3c(c2)OCO3)n(-c2ccc(NC(=O)CSc3ccccc3)cc2)n1 | inactive

target: Phospholipid hydroperoxide glutathione peroxidase GPX4 (Homo sapiens) (UniProt P36969); experiment: Primary qHTS Assay for Inhibitors of Recombinant Selenoprotein Glutathione Peroxidase 4 (GPX4) (AID 1845192); conditions: recombinant GPX4, GR-coupled NADPH fluorescence, 15 min; series mostly up to 50 µM
Sequence (P36969 whole entry, looked up): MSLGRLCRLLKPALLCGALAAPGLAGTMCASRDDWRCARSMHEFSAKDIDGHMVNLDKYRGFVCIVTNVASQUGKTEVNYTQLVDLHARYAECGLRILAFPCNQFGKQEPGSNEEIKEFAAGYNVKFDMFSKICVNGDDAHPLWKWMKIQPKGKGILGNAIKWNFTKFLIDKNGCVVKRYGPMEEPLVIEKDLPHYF
Summary of the method: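 NADPH consumption, followed by fluorescence at 340/450 nm between 0 and 15 min, reports GPX4 activity via coupled glutathione reductase (100 nM). Enzyme 200 nM was pre-exposed to compound 30 min; 0.5 mM cumene hydroperoxide and 1 mM GSH served as substrates.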

SMILES | Potency
COc1c(Cl)cc2c([nH]c3cnccc32)c1NC(=O)c1cccnc1C | inactive
CN(C(=O)c1ccc(F)cc1C(F)(F)F)C1CCN(c2nnc(-c3ccnn3C)c3ccccc23)CC1 | inactive
Cc1n[nH]c(C)c1Cc1sc2c(c1C(=O)N1C[C@H](O)CO1)c(=O)n(C)c(=O)n2CC(C)C | inactive
CC(C)(N)C(=O)N[C@H](COCc1ccccc1)C(=O)N1CCC2(CC1)CN(S(C)(=O)=O)c1ccccc12 | inactive
COc1ccc(CC2=NN3C([C@@H](CCc4ccccc4)[C@@H](C)O)=NC(C)C3C(=O)N2)cc1OC (some centres not stated) | inactive
CNC(=O)c1ccc(C)c(-n2c(C)cc(OCc3ccc(F)cc3F)c(Br)c2=O)c1 | inactive
CN(C)c1ccc(C2Nc3ccc4ccccc4c3C3=C2C(=O)CC(C)(C)C3)cc1Br (configuration not stated) | inactive
O=C(NOC[C@H](O)CO)c1ccc(F)c(F)c1Nc1ccc(I)cc1F | inactive
C[C@H](NC(=O)Cc1cc(F)cc(F)c1)C(=O)N[C@@H]1C(=O)N(C)c2ccccc2-c2ccccc21 | inactive
CN(C)C(=O)c1ccc(S(=O)(=O)c2ccc(NC(=O)[C@@](C)(O)C(F)(F)F)c(Cl)c2)cc1 | inactive
CCCS(=O)(=O)Nc1ccc(F)c(C(=O)c2c[nH]c3ncc(Cl)cc23)c1F | inactive
CCc1cc(Nc2nccc(-c3c(-c4ccc(OC)c(C(=O)Nc5c(F)cccc5F)c4)nc4ccccn34)n2)c(OC)cc1N1CCC(N2CCN(S(C)(=O)=O)CC2)CC1 | inactive
COc1ccccc1[C@H](c1cccc2ccccc12)[C@@](C)(C#N)C(=O)N1CCC(c2cccc(C(F)(F)F)c2)CC1 | inactive
O=C(Nc1ccc(F)c(C(F)(F)F)c1)Nc1nnc(-c2ccncc2)s1 | inactive
COc1cc2c(cc1OC)CN(CCc1ccc(NC(=O)c3cccc4c(=O)c5cccc(OC)c5[nH]c34)cc1)CC2 | inactive
CCOc1cc(C(=O)Nc2ccc(Cl)c(-c3nc4ccccc4[nH]3)c2)cc(OCC)c1OCC | inactive
Cc1cc(SCc2sc(-c3ccc(C(F)(F)F)cc3)nc2C)ccc1OCC(=O)O | inactive
CNC(=O)c1ccc(N2C(=S)N(c3ccc(C#N)c(C(F)(F)F)c3)C(=O)C2(C)C)cc1F | inactive

SMILES | Potency
C[C@@H]1CN(Cc2ccc(F)cc2)[C@@H](C)CN1C(=O)c1cc2c(C(=O)C(=O)N(C)C)cn(C)c2cc1Cl | inactive
COc1cc2nccc(Oc3ccc(NC(=O)NC4CC4)c(Cl)c3)c2cc1C(N)=O | inactive
COc1cccc2cc(-c3nc(C4CCC(C(=O)O)CC4)n4ncnc(N)c34)[nH]c12 (configuration not stated) | inactive
Cn1cnc2c(F)c(Nc3ccc(Br)cc3Cl)c(C(=O)NOCCO)cc21 | inactive
Cc1cnc(Nc2ccc(OCCN3CCCC3)cc2)nc1Nc1cccc(S(=O)(=O)NC(C)(C)C)c1 | inactive
CC(C)OC(=O)C1=CN(C(=O)c2ccc(F)c(F)c2)CC(C)(C)c2c1[nH]c1ccccc21 | inactive
Cc1cc(Nc2nc(N[C@@H](C)c3ncc(F)cn3)ncc2Cl)n[nH]1 | inactive
COc1cc(Nc2ncc3c(n2)-c2ccc(Cl)cc2C(c2c(F)cccc2OC)=NC3)ccc1C(=O)O | inactive
CC[C@H](Nc1ncnc2nc[nH]c12)c1nc2cccc(F)c2c(=O)n1-c1ccccc1 | inactive
CCCc1nn(C)c2c(=O)[nH]c(-c3cc(S(=O)(=O)N4CCN(C)CC4)ccc3OCC)nc12 | inactive
CS(=O)(=O)c1ccc(C(=O)Nc2ccc(Cl)c(-c3ccccn3)c2)c(Cl)c1 | inactive
CNCc1ccc(-c2[nH]c3cc(F)cc4c3c2CCNC4=O)cc1 | 11.4 µM (active) and 12.8 µM (active) and 15.8 µM (active)
Clc1ccc(Nc2nnc(Cc3ccncc3)c3ccccc23)cc1 | inactive
CNC(=O)c1ccccc1Sc1ccc2c(/C=C/c3ccccn3)n[nH]c2c1 | inactive
CC[C@@H](C)[C@H](NC(=O)[C@H](CC1CCCCC1)NC(=O)c1ccno1)C(=O)N1CCC2(CCc3ccccc32)CC1 | inactive
O=C(c1cc(Cc2n[nH]c(=O)c3ccccc23)ccc1F)N1CCN(C(=O)C2CC2)CC1 | inactive
COc1nc(-c2ccc3c(c2)OCO3)n(-c2ccc(NC(=O)CSc3ccccc3)cc2)n1 | inactive
